{"source": "PubChem BioAssay (NCATS)", "note": "Values without a mark were called inactive. Activity calls are given as the source filed them. Calls come from the whole dose curve; as a rule, active = well fitted cell-killing curve with a large enough effect; inconclusive = small, poorly fitted or top-dose-only effect; inactive = flat fitted curve, though single readings scatter.", "data": [{"test": "MultiTox-Fluor Cytotoxicity Assay - LYMP1-003 - Live Cells (AID 962);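 note: cells exposed to compound for 16 hours at 37 °C; 0% = DMSO only and full loss = 92 µM tetraoctylammonium bromide; cytotoxic hits lower the live-cell protease signal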", "conditions": "LYMP1-003 lymphoblastoid cells, MultiTox-Fluor live-cell protease fluorescence; series mostly up to 92.2 µM; activity change, negative = fewer live cells: at the top concentration", "method_in_brief": "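Cells plated at 2500 per well and incubated 5 hr; compounds added and incubated 16 hr at 37 C; MultiTox-Fluor reagent added for 60 min at room temperature; fluorescence of liberated AFC measured at 405/510 nm.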", "units": {"activity change, negative = fewer live cells": "%"}, "values": [{"smiles": "CCCCCCCCCCCCOS(=O)(=O)O", "outcome": "inactive"}, {"smiles": "NCCNCCNCCN", "activity change, negative = fewer live cells": -7.3}, {"smiles": "[Cl][In]([Cl])[Cl]", "activity change, negative = fewer live cells": -5.05}, {"smiles": "Nc1ccc(S(=O)(=O)Nc2nccs2)cc1", "activity change, negative = fewer live cells": -4.56}, {"smiles": "Oc1cccc(O)c1", "activity change, negative = fewer live cells": -4.02}, {"smiles": "CCCCOC(=O)c1ccc(O)cc1", "activity change, negative = fewer live cells": -2.34}, {"smiles": "C[C@]12C[C@H](O)[C@H]3[C@@H](CCC4=CC(=O)CC[C@@]43C)[C@@H]1CC[C@@H]2C(=O)CO", "activity change, negative = fewer live cells": -7.68}, {"smiles": "Cc1cc(CC(=O)O)n(C)c1C(=O)c1ccc(Cl)cc1", "activity change, negative = fewer live cells": -2.54}, {"smiles": "CC1(C)[C@@H]2CC[C@@]1(C)C(=O)C2", "activity change, negative = fewer live cells": -6.9}, {"smiles": "O=C1O[C@H]([C@@H](O)CO)C(O)=C1O", "activity change, negative = fewer live cells": -6.38}, {"smiles": "NCCNCCNCCNCCN", "activity change, negative = fewer live cells": -0.43}, {"smiles": "CN(C)CCC=C1c2ccccc2CCc2ccccc21", "activity change, negative = fewer live cells": -26.9}, {"smiles": "O=C1c2c(O)cccc2Cc2cccc(O)c21", "activity change, negative = fewer live cells": -1.83}, {"smiles": "Cc1cc2nc3c(=O)[nH]c(=O)nc-3n(C[C@H](O)[C@H](O)[C@H](O)CO)c2cc1C", "activity change, negative = fewer live cells": 4.62}, {"smiles": "COc1ccccc1O", "outcome": "inactive"}, {"smiles": "CC12CCC(CC1)C(C)(C)O2", "activity change, negative = fewer live cells": -7.99}, {"smiles": "NC(=O)N/N=C/c1ccc([N+](=O)[O-])o1", "activity change, negative = fewer live cells": -23.6}, {"smiles": "NC(=O)c1ncn([C@@H]2O[C@H](CO)[C@@H](O)[C@H]2O)n1", "activity change, negative = fewer live cells": -6.71}]}]}
